Records with an inconclusive call do not appear. The source made the active and inactive calls. Calls follow the shape of the dose curve; as a rule, active = well fitted curve in the direction sought with a large enough effect; inconclusive = small, poorly fitted or top-dose-only effect, or another doubt; inactive = no such curve, though single readings can be large; an effect the other way counts as inactive or inconclusive.
Columns and labels:
[1] = qHTS to identify inhibitors of the type 1 interferon - major histocompatibility complex class I in skeletal muscle: primary screen against the NCATS LOPAC collection (AID 1347405);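 also: lytic HiBiT luminescence reporting HLA-B protein level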
Outline: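 First, engineered myoblasts carrying HLA-B-HiBiT were seeded in medium lacking dexamethasone with 4 ng/ml IFN-beta. After 1 hr, compounds were pinned in (top 46 uM final, 7 points). After 24 hrs at 37 C, luminescence was measured following 10 min lysis.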

[2] = qHTS to identify inhibitors of the type 1 interferon - major histocompatibility complex class I in skeletal muscle: primary screen against the NCATS Pharmaceutical Collection (AID 1347407);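 also: luminescence of HiBiT knocked into endogenous HLA-B as interferon-induced MHC class I level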
Outline: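 Immortalized human myoblasts (C25cl48) with HiBiT knocked into endogenous HLA-B*08:01 were stimulated with 4.0 ng/ml IFN-beta and treated with compounds ([…] top 46 uM) for 24 hrs at 37 C. HiBiT lytic luminescence read.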

[3] = qHTS for inhibitors of adenylyl cyclases using a fission yeast platform: a pilot screen against the NCATS LOPAC library (AID 1347410)
Outline: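 S. pombe CHP2027 (AC9-GNAS-PDE4D2) carrying PKA-repressed fbp1-GFP, incubated 18 h at 30C in EMM with LOPAC compounds at up to 57 uM. GFP gain-of-signal read by laser scanning cytometry; DMSO negative control.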

[4] = target: Protein phosphatase 1D (Homo sapiens) (UniProt O15297); assay: RapidFire Mass Spectrometry qHTS Assay for Modulators of WT P53-Induced Phosphatase 1 (WIP1) (AID 1347424); also: series mostly up to about 63 µM
Outline: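 RapidFire MS readout of dephosphorylated VEPPL-S-QETFS product, with 1 uM isotope-labelled peptide standard. Reaction: 10 nM WIP1, 2 uM phosphopeptide substrate, 5 min, room temperature, after 1 h compound preincubation; stopped with 0.5% formic acid.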

[5] = target: Protein phosphatase 1D (Homo sapiens) (UniProt O15297); assay: Rhodamine-PBP qHTS Assay for Modulators of WT P53-Induced Phosphatase 1 (WIP1) (AID 1347425)
Outline: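 WIP1 (5 nM final) was preincubated with compound for 1 hour at room temperature. It then dephosphorylated 10 uM VEPPL-pS-QETFS peptide in Tris-HCl pH 7.5 with 30 mM MgCl2. Released Pi was detected by 10 uM Rh-PBP fluorescence (ex 525/em 598 nm) read at 1-min intervals for 11 min, as delta f1 - f0.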

[6] = Validation qHTS assay for inhibitors of Activation Induced Cytidine Deaminase (AID): UDG Counterscreen signal (AID 1347427)
Outline: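 Fluorescence at 560 nm excitation, 665 nm emission reports UDG signal after 250 mM NaOH (2x) addition and 30 min. Enzymes (AID 1 uM, UDG 2 U/mL, at 4/3x) preincubated 10 min with compound, then 4 h with 4x 250 nM DJC20/DJC23 substrate at room temperature.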

[7] = target: Single-stranded DNA cytosine deaminase (Homo sapiens) (UniProt Q9GZX7); assay: Validation qHTS assay for inhibitors of Activation Induced Cytidine Deaminase (AID): AID signal (AID 1347429)
Outline: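 Steps: dispense AID with UDG; pin-transfer compound up to 114 uM final; add DJC20/DJC23 substrate and hold 4 hr at room temperature; add NaOH, hold 30 min; read FRET signal (540/590 nm).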

[8] = Primary qHTS for inhibitors of La Crosse Virus (LACV) - induced cell death in SH-SY5Y cells (AID 1508616);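 also: top concentration of the series differs between compounds; higher means more rescue of cells from virus-induced death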
Outline: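 SH-SY5Y, 6000 cells/well; cpd via pin tool in DMSO; LACV 0.01 MOI; 6 d 37C 5% CO2; ATPLite, 5 min RT; luminescence normalized to ±virus DMSO controls.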

[9] = Cytotoxicity qHTS for assessment of Hepg2 cells membrane integrity screened against the NCATS CANVASS Library (AID 1347387)
Outline: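 Cells were seeded at 2000 per well and left overnight to attach. Compounds were pin-transferred to give 0.59 nM - 46 uM in an 11-point series and incubated 5 hr at 37C. CytoTox-ONE reagent was added and, after 10 min at room temperature, fluorescence (ex 560, em 590 nm) was read.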

[10] = qHTS for Activators of p53 Stress Response Pathway screened against the NCATS CANVASS Library (AID 1347388)
Outline: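 p53RE-bla HCT-116 cells (4000/well) were pre-incubated for 5 h, then treated with compound (11 points) for 16 h at 37C. After 2 h with CCF4, the 460/530 nm ratio gave reporter activation; CellTiter-Glo measured viability.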

[11] = qHTS assay for small molecule disruptors of mitochondrial membrane potential screened against the NCATS CANVASS Library (AID 1347389); also: series mostly up to about 46 µM; nearly all actives have a fitted effect of over 60% in size
Outline: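 Mitochondrial depolarization in HepG2 cells is scored as a falling aggregate-to-monomer fluorescence ratio after 1 hr compound exposure and 30 min staining with Mito-MPS dye at 37C, each compound tested as an 11-point titration.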

[12] = Secretion counterscreen for inhibitors of the SERCaMP assay screened against the NCATS CANVASS Library (AID 1347390);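 also: light from luciferase secreted into medium read as a measure of general secretion; series mostly up to about 77 µM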
Outline: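 SH-SY5Y cells with constitutively secreted GLuc reporter, 1000 cells/well, treated 20 h at 37C with compounds at 0.001 - 77 uM final; secreted luciferase read as luminescence after coelenterazine; Brefeldin A as positive control.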

[13] = qHTS for activators of Nrf2/ARE signaling pathway screened against the NCATS CANVASS Library (AID 1347391); also: nearly all actives have a fitted effect of over 60% in size
Outline: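 Beta-lactamase reporter signal, read as 460 and 530 nm emission under 405 nm excitation after 2 h CCF4 loading, reflected ARE activation in HepG2 cells treated 16 h with an 11-point series.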

[14] = qHTS for activators of dead-cell proteases activity screened against the NCATS CANVASS Library (AID 1347392);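 also: luminescence from protease leaking out of membrane-damaged cells cleaving impermeant substrate; rising signal means more cytotoxicity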
Outline: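 HepG2, 2000 cells/well, 18 h attach; cpd 11-pt, 5 h 37C 5% CO2; CytoTox-Glo (AAF-aminoluciferin) 15 min RT; luminescence read.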

[15] = qHTS for inhibitors of ER calcium dysfunction: SERCaMP assay screened against the NCATS CANVASS Library (AID 1347393);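 also: series mostly up to about 77 µM; lower secreted reporter signal means inhibitor of ER calcium depletion; nearly all actives have a fitted effect of over 40% in size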
Outline: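 SH-SY5Y GLuc-SERCaMP, 1000 cells/well, 4 h attach; cpd 16 h, 37C/5% CO2; thapsigargin (added as 6x 600 nM) 4 h; coelenterazine; luminescence. Reduced reporter release = ER Ca stabilization.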

[16] = Vero-766 cells viability qHTS against the NCATS CANVASS Library: Counterscreen for Zika virus inhibition assay (AID 1347394); also: series mostly up to about 46 µM; nearly all actives have a fitted effect of over 60% in size
Outline: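 Vero 766 cells (1000/well), without Zika virus, were exposed to compounds for 72 h at 37C. Viability was measured by CellTiter Glo luminescence. Media-only wells served as 100% inhibition.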

[17] = qHTS for inhibitors of Wild type Zika virus screened against the NCATS CANVASS Library (AID 1347396);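 also: ATP luminescence of surviving cells so rescue from viral cell killing; series mostly up to about 46 µM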
Outline: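 Vero 766 (African green monkey) cells, 1000 per well, attached overnight, then compounds were added in an 11-point series before wild-type Zika virus infection. After 72 h at 37C, cell viability was read as CellTiter Glo luminescence.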

[18] = Viability qHTS for inhibitors of the SERCaMP assay screened against the NCATS CANVASS Library (AID 1347400); also: series mostly up to about 92 µM; nearly all actives have a fitted effect of over 70% in size
Outline: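 Seed SH-SY5Y-GLuc SERCaMP MJH297 cells at 1000 per well, incubate 4 h, add compounds across an 11-point range, incubate 48 h at 37C, then add CellTiter-Glo and read luminescence.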

[19] = Redox Reaction Profiling qHTS: Assay Interference Panel against the NCATS CANVASS Library (AID 1347401)
Outline: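 Fluorescence read-out (525 nm excitation, 598 nm emission) at time zero and after 15 min in the dark tracked resorufin formation. Mix: 5 uM resazurin, 200 uM DTT, HEPES pH 7.3 buffer with NaCl.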

[20] = qHTS to identify inhibitors of the type 1 interferon - major histocompatibility complex class I in skeletal muscle: primary screen against the NCATS Mechanism Interrogation Plate v5.0 (MIPE) Libary (AID 1347411); also: nearly all actives have a fitted effect of over 65% in size
Outline: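 Seed engineered human myoblasts (HLA-B HiBit) in medium without dexamethasone containing 4 ng/ml IFN-beta; after 1 hr add compound titrations (top 46 uM final). Incubate 24 hrs at 37 C, lyse 10 min with HiBiT reagent, read luminescence.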

Measured: Potency

Chain of Single-stranded DNA cytosine deaminase (Homo sapiens) (Q9GZX7 whole entry, looked up): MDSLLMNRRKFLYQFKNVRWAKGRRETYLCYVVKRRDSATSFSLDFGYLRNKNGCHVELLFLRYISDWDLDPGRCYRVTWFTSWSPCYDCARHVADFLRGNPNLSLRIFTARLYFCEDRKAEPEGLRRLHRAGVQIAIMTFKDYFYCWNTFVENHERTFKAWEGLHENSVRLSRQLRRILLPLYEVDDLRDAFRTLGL
Chain of Protein phosphatase 1D (Homo sapiens) (O15297 whole entry, looked up): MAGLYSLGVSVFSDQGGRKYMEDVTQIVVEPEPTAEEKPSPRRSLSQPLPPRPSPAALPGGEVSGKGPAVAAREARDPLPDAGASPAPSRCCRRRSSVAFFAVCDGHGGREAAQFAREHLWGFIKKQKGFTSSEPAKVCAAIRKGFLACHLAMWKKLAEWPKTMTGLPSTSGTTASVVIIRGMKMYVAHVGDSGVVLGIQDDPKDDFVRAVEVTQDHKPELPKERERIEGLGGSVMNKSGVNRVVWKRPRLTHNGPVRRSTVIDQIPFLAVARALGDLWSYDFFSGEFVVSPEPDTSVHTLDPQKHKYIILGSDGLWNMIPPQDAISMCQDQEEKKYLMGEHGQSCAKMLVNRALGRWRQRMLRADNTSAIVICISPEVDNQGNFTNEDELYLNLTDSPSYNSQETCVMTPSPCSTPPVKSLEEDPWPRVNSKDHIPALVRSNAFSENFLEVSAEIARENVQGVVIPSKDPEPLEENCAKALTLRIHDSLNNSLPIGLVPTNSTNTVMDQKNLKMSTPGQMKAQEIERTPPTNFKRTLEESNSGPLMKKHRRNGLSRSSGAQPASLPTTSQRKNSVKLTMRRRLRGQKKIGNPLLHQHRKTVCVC

Cc1cccc(C)c1OCC(C)N (stereo not drawn)
inactive: [1] | [2] | [3] | [4] | [5] | [6] | [7] | [8]

COC[C@@H](c1ccc(C(F)(F)F)cc1)N1CCN(C2(C)CCN(C(=O)c3c(C)ncnc3C)CC2)C[C@H]1C
inactive: [2] | [4] | [5] | [8]

CCN1CCC[C@H]1CNC(=O)c1cc(S(N)(=O)=O)ccc1OC
inactive: [1] | [2] | [3] | [4] | [5] | [6] | [7] | [8]

O=c1cc(-c2ccccc2)oc2cc(O)c(O)c(O)c12
inactive: [9] | [10] | [11] | [12] | [13] | [14] | [15] | [16] | [17] | [18] | [19]

CCn1cc(C(=O)O)c(=O)c2ccc(C)nc21
inactive: [1] | [2] | [3] | [4] | [5] | [6] | [7] | [8]

COc1ccc(Cc2nccc3cc(OC)c(OC)cc23)cc1OC
inactive: [1] | [3] | [6] | [7]

O=C(NCCN1CCOCC1)c1ccc(Cl)cc1
inactive: [1] | [2] | [3] | [4] | [5] | [6] | [7] | [8]

COc1ccc2cccc(CCNC(C)=O)c2c1
inactive: [2] | [20] | [4] | [5] | [8]

CC(=O)c1ccc(S(=O)(=O)NC(=O)NC2CCCCC2)cc1
inactive: [1] | [2] | [3] | [4] | [5] | [6] | [7] | [8]

COc1cc2ncnc(Nc3ccc(F)c(Cl)c3)c2cc1OCCCN1CCOCC1
inactive: [2] | [20] | [4] | [5]
